Results published in PubChem BioAssay (Tox21).
Records with an inconclusive call do not appear. Values without a mark were called inactive. Active and inactive are the calls of the source. The call rests on the fitted dose curve; in most records, active means well fitted activation curve with a large enough effect in the signal ratio in the repeat runs (not every such curve was filed as active); inconclusive means weak or mixed curves; inactive means flat fitted curve, though single readings scatter; the % refers to the signal ratio.

Assay: p53 small molecule agonists, cell-based qHTS assay (AID 1963582)
Settings: HCT-116 p53RE-bla reporter, beta-lactamase FRET ratio, 16 h; series mostly up to 66 µM; activation: at the top concentration
Text: National Center for Advancing Translational Sciences [NCATS]
Division of Preclinical Innovation [DPI]
U.S. Environmental Protection Agency [EPA]
National Institutes of Environmental Health Sciences [NIEHS]
National Toxicology Program [NTP]
U.S. Food and Drug Administration [FDA]
p53, a tumor suppressor protein, is activated following cellular insult, including DNA damage and other cellular stresses. The activation of p53 regulates cell fate by inducing DNA repair, cell cycle arrest, apoptosis, or cellular senescence. The activation of p53, therefore, is a good indicator of DNA damage and other cellular stresses. […] The activation of the reporter gene under culture conditions can be detected by fluorescence intensity. This cell line was used to screen the Tox21 10K compound library in a 1536-well plate format and to identify agonists that activate the p53 signaling pathway.
Tox21 Assay Protocol Summary:
The p53RE-bla cells were dispensed at 4,000 cells/5 ul/well in 1536-well black wall/clear bottom plates using a Multidrop dispenser. After the assay plates were incubated at a 37 C/5% CO2 incubator for 5 hours, 23 nL of compounds dissolved in DMSO, positive controls or DMSO only was transferred to the assay plate by a pin tool. The plates were incubated at 37 C for 16 hours. After 1 uL of LiveBLAzerTM B/G FRET substrate was added using a Flying Reagent Dispenser, the plates were incubated at room temperature for 2 hours, and fluorescence intensity was measured by an Envision plate reader.
On the % scale 0 is the no-effect control and ±100 the full control effect; potency means the concentration at half of the fitted maximal effect.

Row | SMILES | activation | Potency
1 | NC(=S)C(N)=S | -5.12% | 
2 | COCC(C)N(C(=O)CCl)c1c(C)csc1C (stereo not given) | -4.09% | 
3 | CCOP(=S)(OCC)SCCS(=O)(=O)CC | -1.93% | 
4 | S=C(SSC(=S)N1CCCCC1)N1CCCCC1 | 8.2% [at 30.3 µM] | 
5 | CCOC(=O)CCN(SN(C)C(=O)Oc1cccc2c1OC(C)(C)C2)C(C)C | -4.36% | 
6 | COc1cc(C[C@@H](C)N)c(OC)cc1Br | -0.838% | 
7 | CC(CCc1ccccc1)NC(C)C(O)c1ccc(O)cc1 (stereo not given) | -0.465% [at 30.3 µM] | 
8 | C=C(C)CN(CC)c1c([N+](=O)[O-])cc(C(F)(F)F)cc1[N+](=O)[O-] | -5.33% | 
9 | CCCC[N+]1(C)[C@@H]2CC(OC(=O)[C@H](CO)c3ccccc3)C[C@H]1[C@@H]1O[C@@H]12 (stereo not given in full) | 0.211% [at 30.3 µM] | 
10 | N#CC(C#N)=NNc1cccc(Cl)c1 | -14.7% | 
11 | CCCC(Cn1cncn1)c1ccc(Cl)cc1Cl (stereo not given) | -0.118% | 
12 | CC(N)=S | -1.26% | 
13 | CN1C(=O)CN=C(c2ccccc2)c2cc([N+](=O)[O-])ccc21 | -3.48% [at 30.3 µM] | 
14 | BrCC(Br)C1CCC(Br)C(Br)C1 (stereo not given) | -0.182% | 
15 | CC#C[C@]1(O)CC[C@H]2[C@@H]3C[C@H](C)C4=CC(=O)CC[C@]4(C)[C@H]3CC[C@@]21C | 15.3% [at 30.3 µM] | 
16 | C[N+](C)(C)CCOC(=O)C(O)(c1ccccc1)c1ccccc1 | -0.0684% [at 30.3 µM] | 
17 | O=C(O)C(F)(F)C(F)(F)C(F)(F)C(F)(F)C(F)(F)F | 1.37% | 
18 | Cc1nnc2n1-c1sc(CCC(=O)N3CCOCC3)cc1C(c1ccccc1Cl)=NC2 | 0.134% [at 30.3 µM] | 
19 | CC1N=C(N)OC1c1ccccc1 (stereo not given) | 2.15% | 
20 | Cc1cc(=O)[nH]o1 | -0.601% | 

Row | SMILES | activation | Potency
21 | CCN(CCO)CCn1c(Cc2ccccc2)nc2c1c(=O)n(C)c(=O)n2C | 1.57% [at 30.3 µM] | 
22 | CCC[CH2][Sn]([CH2]CCC)([O]C(C)=O)[O]C(C)=O | -18.2% | 
23 | C=CC(=O)OCCCCOC(=O)C=C | 4.15% | 
24 | CCCCP(CCCC)CCCC | -0.476% | 
25 | CC(Cl)C(C)Cl (stereo not given) | -1.81% | 
26 | CC(C)(C)c1cc(O)ccc1O | -4.38% | 
27 | CCOC(=O)/C=C(C)/C=C/C[C@@H](C)CCCC(C)C | -4.83% | 
28 | CC(C)(OO)c1ccccc1 | 0.996% | 
29 | COP(N)(=S)Oc1ccccc1C(=O)OC(C)C (stereo not given) | -0.705% | 
30 | C=CCc1ccc(OC(=O)Cc2ccccc2)c(OC)c1 | -3.32% | 
31 | CC(Cc1ccc(OCC(=O)O)cc1)NCC(O)c1csc(C(F)(F)F)n1 (stereo not given) | 0.325% | 
32 | Oc1ccccc1Br | -3.01% | 
33 | Oc1cc(Cl)cc(Cl)c1 | -3.58% | 
34 | N#Cc1c[nH]cc1-c1cccc2c1OC(F)(F)O2 |  | 14.5 µM (active)
35 | CCNP(=S)(OC)O/C(C)=C/C(=O)OC(C)C (stereo not given) | -1.73% | 
36 | CC(=O)c1ccc(-c2ccccc2)cc1 | 0.27% | 
37 | CC(C)(C)C(O)/C(=C\c1ccc(Cl)cc1Cl)n1cncn1 (stereo not given) | 9.21% | 
38 | CCOc1nc(C(Cl)(Cl)Cl)ns1 | 3.78% | 
39 | CC[C@@H](CO)NC(=O)[C@@H]1C=C2c3cccc4c3c(cn4C)C[C@H]2N(C)C1 | -3.99% [at 30.3 µM] | 
40 | CC(C)Br | 0.0392% | 
